The source of these data is PubChem BioAssay AID1445 (SRMLSC, 2008).

Broadly, the inhibition is the drop in the measured response relative to a control, in per cent.

Among all 220,000 compounds or so, about 910 (0.41%) were called active.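 How the source made its calls: active means primary inhibition above the hit cutoff, then over 50% inhibition at one or more dose response concentrations (cut at about 23% in these data, passing the limit was not always enough); inconclusive means conflicting primary data, or primary hits not chosen for dose response; inactive means low primary inhibition, or under 50% at every dose.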 The sample as a whole holds a higher share of actives than the screen did. Results with a measured potency or affinity are listed apart.

The target in the assay is Aminopeptidase N (Plasmodium falciparum (isolate 3D7)) (UniProt O96935). In words: P. falciparum M1AAP inhibitors, biochemical, fluorogenic H-Leu-NHMec substrate, 1536-well (AID 1445).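 Further: plate controls were DMSO full reaction for no effect and no enzyme background for full effect.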 The settings on record: recombinant M1AAP, H-Leu-NHMec fluorogenic kinetic assay; at 30 µM, stronger effect = higher value unless noted.
Chain of Aminopeptidase N (Plasmodium falciparum (isolate 3D7)) (O96935 whole entry, looked up): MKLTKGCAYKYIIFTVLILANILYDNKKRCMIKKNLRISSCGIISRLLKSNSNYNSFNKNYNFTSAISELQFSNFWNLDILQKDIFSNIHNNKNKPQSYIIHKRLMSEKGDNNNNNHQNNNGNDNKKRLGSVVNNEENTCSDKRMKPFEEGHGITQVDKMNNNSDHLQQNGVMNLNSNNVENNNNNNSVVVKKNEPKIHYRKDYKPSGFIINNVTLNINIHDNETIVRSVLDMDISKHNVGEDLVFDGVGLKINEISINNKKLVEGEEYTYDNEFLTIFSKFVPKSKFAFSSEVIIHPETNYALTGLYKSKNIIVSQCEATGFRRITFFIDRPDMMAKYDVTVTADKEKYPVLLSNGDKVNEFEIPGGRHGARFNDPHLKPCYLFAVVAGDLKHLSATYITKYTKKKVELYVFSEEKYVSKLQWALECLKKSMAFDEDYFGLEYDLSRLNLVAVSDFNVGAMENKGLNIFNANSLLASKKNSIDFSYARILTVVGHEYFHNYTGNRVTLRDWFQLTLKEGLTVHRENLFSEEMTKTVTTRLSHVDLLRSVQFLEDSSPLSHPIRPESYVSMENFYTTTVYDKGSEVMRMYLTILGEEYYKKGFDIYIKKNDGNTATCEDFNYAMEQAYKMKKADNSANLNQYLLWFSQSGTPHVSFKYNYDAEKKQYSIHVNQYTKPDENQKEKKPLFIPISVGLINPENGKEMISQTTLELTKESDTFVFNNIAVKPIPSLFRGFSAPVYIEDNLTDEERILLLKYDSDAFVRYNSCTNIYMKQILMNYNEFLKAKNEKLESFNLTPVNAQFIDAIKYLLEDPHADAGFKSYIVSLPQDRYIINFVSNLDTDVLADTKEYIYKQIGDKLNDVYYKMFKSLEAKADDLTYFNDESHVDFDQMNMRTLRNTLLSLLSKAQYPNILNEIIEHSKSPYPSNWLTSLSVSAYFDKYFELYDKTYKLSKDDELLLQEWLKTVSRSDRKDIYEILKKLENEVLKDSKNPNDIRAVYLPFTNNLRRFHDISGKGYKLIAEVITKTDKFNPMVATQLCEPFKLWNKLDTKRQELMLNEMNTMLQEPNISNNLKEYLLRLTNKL
For `CCn1nnnc1SCC(=O)Nc1ccc(OCc2ccccc2)cc1`, the inhibition was 7.63% (inactive).
For `CCOc1ccc(N(CC(=O)Nc2ccccc2C(=O)NCc2ccco2)S(C)(=O)=O)cc1`, the inhibition was 23.4% (active).
The figure for `Cc1[nH]c(=O)c(C#N)c(C)c1Cc1ccc(Cl)cc1Cl` is 4.22% (inactive); for `N#C/C(=C(/O)c1ccc([N+](=O)[O-])cc1)c1nc2ccccc2[nH]1` it is 6.69% (inactive); for `Cc1ccc2[nH]c(=O)c(CN3CCCCC3)c(-c3ccccc3)c2c1` it is -7.69% (inactive).
Next, `CCOC(=O)c1cc(C)[nH]c(=S)c1C#N`: 5.55% (inactive).
As for `CCOP(=O)(OCC)C(Nc1ccccc1)c1ccco1` (stereo not drawn), the inhibition is 0.74% (inactive).
For the compound `CCC(C)(C)NC(=O)C(c1ccc(C)o1)N(C(=O)c1csnn1)c1cccc(F)c1` (stereo not drawn), the inhibition was 1.56% (inactive).
On to `N#C/C(=C\c1cn[nH]c1-c1ccccc1)C(=O)NC1CCCCCC1`, for which the inhibition was 9.74% (inactive).
Regarding `COc1cccc(/C=C2\SC(N)=NC2=O)c1OS(=O)(=O)c1ccccc1`, the inhibition was 12.7% (inactive).
Take `COC(=O)c1cccc(NC(=O)C2COc3ccccc3O2)c1C` (stereo not drawn): the inhibition was 3.13% (inactive).
For `O=C(O)CSc1cc(C(=O)c2ccccc2O)cn2c(=O)c3c(-c4ccccc4)csc3nc12`, the inhibition is 17.9% (inactive).
The figure for `O=C(COc1cccc2cccnc12)Nc1ccccc1` is -0.06% (inactive).
Take `CCOP(=O)(OCC)c1nc(-c2cccc3ccccc23)oc1N1CCCCC1`: the inhibition was 15.6% (inactive).
`CC(C)C1NC2(C(=O)c3ccccc3C2=O)C2C(=O)N(c3ccc(F)cc3)C(=O)C12` (stereo not drawn): the inhibition was 0.46% (inactive).
The figure for `O=C(COc1cccnc1[N+](=O)[O-])Nc1ccccc1Sc1ccccc1` is -2.34% (inactive); for `Oc1c(C(c2cccc(F)c2)N2CCN(Cc3ccccc3)CC2)sc2ncnn12` (stereo not drawn) it is 9.71% (inactive); for `COc1cc(C(=S)N2CCCC2)ccc1OS(=O)(=O)c1ccc(NC(C)=O)cc1` it is -0.31% (inactive).
Take `O=C(Oc1ccccc1N1C(=O)C2CCCCC2C1=O)c1ccccc1F` (stereo not drawn): the inhibition was 4.73% (inactive).
For `CCC(C)(C)NC(=O)CN(C(=O)CCC(=O)Nc1cc(C)ccn1)c1ccc2c(c1)OCO2`, the inhibition was 10.3% (inactive).
With `CCOc1cc(/C=C2\SC(=O)N(CC(=O)Nc3ccccc3F)C2=O)cc([N+](=O)[O-])c1O`, the inhibition is 13.2% (inactive).
In the case of `C/C(=N\NC(=O)c1ccccc1)c1cccc(Br)c1`, the inhibition is 4.52% (inactive).
`C=CCN(CC=C)S(=O)(=O)c1ccc(NC(=S)NC(=O)/C=C/c2ccccc2)cc1`: the inhibition was 9.4% (inactive).
Regarding `O=C(Nn1c(-c2ccccc2)nc2ccccc2c1=O)C1CCC1`, the inhibition was 8.13% (inactive).
For the compound `N#Cc1c(N)sc(=S)c2c1CCCC2`, the inhibition is 9.2% (inactive).
Regarding `O=C(CCc1nc2ccccc2[nH]1)Nc1ccccc1F`, the inhibition is -0.01% (inactive).
The figure for `C=CCn1c(C(CC)CC(C)(C)O)n[nH]c1=S` (stereo not drawn) is -5.97% (inactive); for `Cc1ccc(O)c(-c2cc(C(=O)Nc3ccc(S(=O)(=O)Nc4nccc(C)n4)cc3)[nH]n2)c1` it is 5.6% (inactive); for `N#CC1=C(N)C2=CCCC[C@H]2[C@H](c2ccccc2)C1(C#N)C#N` it is 0.19% (inactive).
In the case of `Cc1c(Cc2ccccc2)c(=O)oc2c(O)c(O)ccc12`, the inhibition was 17.1% (inactive).
Take `Cc1ccc(C(=O)C(OC(=O)c2cnccn2)c2ccccc2)cc1` (stereo not drawn): the inhibition was 1.17% (inactive).
Consider `COC(=O)c1cc2oc(C)cc2n1CC(=O)N(C)c1ccccc1`, for which the inhibition was 24.4% (active).
Consider `CC(=O)/C=C(\C)N=Nc1c(O)[nH]c2ccccc12`, for which the inhibition was 6.61% (inactive).
`O=C(Nc1nc2nc(-c3ccccc3)cc(=O)n2[nH]1)c1ccccc1`: the inhibition was -0.35% (inactive).
In the case of `COc1ccc(-n2c(Cc3cccn3C)nnc2SCC(=O)Nc2ccc(F)cc2)cc1`, the inhibition is 12% (inactive).
Regarding `COc1ccc(OC)c(-n2c(SCC(=O)NCc3ccco3)nnc2-c2c[nH]c3ccccc23)c1`, the inhibition is 24.5% (active).
For the compound `Cc1ccc([N+](=O)[O-])cc1/C=N/Nc1nnnn1-c1ccccc1`, the inhibition is -4.44% (inactive).
For `CC(=O)Nc1ccc(S(=O)(=O)N2CCN(CC(O)COc3ccc4ccccc4c3)CC2)cc1` (stereo not drawn), the inhibition was 8.01% (inactive).
In the case of `CCS(=O)(=O)N1CCCC(C(=O)NCc2ccc3c(c2)OCO3)C1` (stereo not drawn), the inhibition is 1.85% (inactive).
The figure for `O=C1/C(=C/c2cccs2)SC(=S)N1c1ccccc1` is 5.36% (inactive); for `O=C(CSc1nc(-c2cccs2)cc(C(F)(F)F)n1)NCc1ccco1` it is 8.47% (inactive).
For `CC(C)c1ccc(C(N)=S)cc1`, the inhibition is 4.59% (inactive).
Take `CSc1nc2c(c(=O)n1-c1ccccc1)SCC2`: the inhibition was 9.44% (inactive).
`Cn1c(=O)c2c(nc(SCCN3CCOCC3)n2Cc2ccc(F)cc2)n(C)c1=O`: the inhibition is -1.46% (inactive).
Next, `CCC(=O)NCc1cc(-c2nn(C)c(=O)c3ccccc23)ccc1C`: 3.73% (inactive); `Cc1sc2nc3c(C(=O)N4CCCC4)cc(C(=O)c4ccccc4O)cn3c(=O)c2c1C`: 17.2% (inactive).
For `CCOC(=O)C(=O)Nc1nnc(SCc2ccc(F)cc2)s1`, the inhibition is 2.28% (inactive).
Turning to `CN(C)c1ccc(/C=N/NC(=O)CCCO)cc1`, the inhibition is 16.7% (inactive).
Regarding `CCOC(=O)c1ccc(N2C(=O)C(O)=C(C(C)=O)C2c2ccc(O)c(OC)c2)cc1` (stereo not drawn), the inhibition was 11% (inactive).
Take `COc1ccc(OCCSc2nc3ccccc3c(=O)[nH]2)cc1`: the inhibition was 2.2% (inactive).
Turning to `CCc1nn(CCCC(=O)N2CCc3ccccc3C2)c(=O)c2cc3occc3n12`, the inhibition is 23.8% (active).
For `CC(/C=C1\SC(=S)N(NC(=O)c2ccc(O)cc2)C1=O)=C\c1ccccc1`, the inhibition is 4.4% (inactive).
Regarding `CN(C)C(=O)c1c([N+](=O)[O-])c(C(C)(C)C)nn1C`, the inhibition is 9.14% (inactive).
The figure for `O=C(O)CCN1C(=O)/C(=C\c2ccc(-c3nc4ccccc4s3)o2)SC1=S` is 20.7% (inactive); for `CC(C)CC1C(C#N)=C(N)Oc2n[nH]c(-c3cccs3)c21` (stereo not drawn) it is -0.26% (inactive); for `CCCc1cc(=O)oc2cc(OCC(=O)N(C)C)c(Cl)cc12` it is -0.86% (inactive).
Next, `COc1ccc(C2=NN(C(=O)CCC(=O)O)C(c3cccs3)C2)cc1` (stereo not drawn): 6.04% (inactive); `CC1(C)OC(=O)C(=Cc2ccc(-c3ccc(Cl)c(C(=O)O)c3)o2)C(=O)O1`: 8.63% (inactive); `CCOC(=O)N1CCC(NC(=O)c2ccc3c(c2)sc2nc(-c4ccc(OC)cc4)cn23)CC1`: 6.96% (inactive).
For `Cc1cc(NS(=O)(=O)c2ccc(NC(=O)C(C)N3C(=O)c4ccccc4C3=O)cc2)nc(C)n1` (stereo not drawn), the inhibition was 2.55% (inactive).
Take `Cc1cc(NC(=O)CSc2nc3ccsc3c(=O)n2CCCCC(=O)O)no1`: the inhibition was 7.32% (inactive).
As for `Cc1ccc(C)n1NC(=O)c1ccc(O)cc1`, the inhibition is 17% (inactive).
Turning to `COc1ccccc1N1CCN(C(c2ccc(N(C)C)cc2)c2nnnn2CCc2ccccc2)CC1` (stereo not drawn), the inhibition is -7.04% (inactive).
For the compound `O=C(CSc1nc2ccccc2nc1SCC(=O)N1CCCCC1)N1CCCCC1`, the inhibition was 42.7% (active).
As to `C=CCn1c(CNc2ccccc2)nnc1SCC(=O)N/N=C/c1ccccc1O`, the inhibition was 30.8% (inactive).
On to `O=C(c1ccc(-c2ccccc2)cc1)C1CCCN(C(=O)Cn2cncn2)C1` (stereo not drawn), for which the inhibition was 8.56% (inactive).
Consider `C=CCn1c(N)cc(=O)nc1SCC(=O)NC(C)c1ccccc1` (stereo not drawn), for which the inhibition was -2.4% (inactive).
In the case of `CN(C)CCCNC(=O)c1cc(C(=O)C2CCCCC2)c[nH]1`, the inhibition is 3.52% (inactive).
As to `Cc1ccc([N+](=O)[O-])cc1NC(=O)Nc1ccc(S(N)(=O)=O)cc1`, the inhibition is -7.81% (inactive).
As for `CC1C/C(=N/Nc2ccc([N+](=O)[O-])cc2[N+](=O)[O-])CC(C)(C)C1` (stereo not drawn), the inhibition was -1.42% (inactive).
For the compound `Cc1ccc(S(=O)(=O)N2CCCC2C(=O)Nn2cnnc2)cc1` (stereo not drawn), the inhibition was -0.66% (inactive).
Turning to `CCCc1nc(C)c(-c2ccc(OC)c(OC)c2)c(=O)[nH]1`, the inhibition was 2.27% (inactive).
`Cc1ccc(OCC(=O)N2CCN(c3nnc(-c4ccc(C)cc4)c4ccccc34)CC2)cc1`: the inhibition is 14.1% (inactive).
Consider `CC(C)Cn1c(SCC(=O)N2CCN(C(=O)c3ccco3)CC2)nc2ccccc2c1=O`, for which the inhibition was 7.56% (inactive).
Next, `O=C(O)CC1S/C(=N/N=C/c2ccc(-c3ccc(Cl)cc3[N+](=O)[O-])o2)NC1=O` (stereo not drawn): 20.8% (inactive).
`COc1cc(OC)cc(C2C(C#N)=C(N)Oc3n[nH]c(-c4cccnc4)c32)c1` (stereo not drawn): the inhibition is 14.9% (inactive).
On to `COc1cc(NC(=O)CN(C)Cc2cccc(F)c2)c(C)cc1[N+](=O)[O-]`, for which the inhibition is 13.2% (inactive).
For `O=C(CSc1ccc2nnc(-c3ccncc3)n2n1)Nc1ccc2c(c1)OCO2`, the inhibition was 5.11% (inactive).
Regarding `Cc1oc2c(CN3CCOCC3)c(O)ccc2c(=O)c1-c1ccc(Cl)cc1`, the inhibition was 7.87% (inactive).
`CCC(C)N1C(=O)/C(=C/c2c(NCCCOC(C)C)nc3c(C)cccn3c2=O)SC1=S` (stereo not drawn): the inhibition is 10.2% (inactive).
Take `O=[N+]([O-])c1cc(S(=O)(=O)Nc2ccccc2)ccc1NCc1cccnc1`: the inhibition was 6.72% (inactive).
Consider `Cc1ccc(S(=O)(=O)C2CS(=O)(=O)CC2O)cc1` (stereo not drawn), for which the inhibition is -0.11% (inactive).
Next, `O=c1c2cc(NC(=S)NC3CC3)ccc2nc2n1CCCCC2`: -0.67% (inactive).
Turning to `COc1cc(/C=C2/SC(=S)N(CC(=O)Nc3nc4ccccc4s3)C2=O)cc(OC)c1OC`, the inhibition was 6.28% (inactive).
The figure for `CCOc1ccccc1NC(=S)N1CCCc2ccccc21` is 2.13% (inactive); for `COC(=O)C1=NN(C(=O)c2cccc(Cl)c2)C(O)(C(C)(C)C)C1` (stereo not drawn) it is 33.3% (inactive).
On to `COc1ccccc1N=Cc1nc(-c2ccccc2)oc1OC(C)=O`, for which the inhibition is 19.1% (inactive).
With `CCOC(=O)C1=NN(c2ccccc2)C2=NC(C)=C(C(=O)OC)C(c3ccc(C)cc3)N12` (stereo not drawn), the inhibition was 8.08% (inactive).
As for `Cc1ccc(C(=O)N/N=C\c2ccc(-c3ccc([N+](=O)[O-])cc3)o2)cn1`, the inhibition was 9.19% (inactive).
Next, `Cc1ccc(S(=O)(=O)c2c(C)nn(C(C)(C)C)c2OC(=O)c2ccco2)cc1`: 27.3% (active); `COc1ccccc1NC(=O)C1CCCN(S(=O)(=O)c2cnc[nH]2)C1` (stereo not drawn): 1.4% (inactive); `CC(=O)c1ccc(Sc2ccccc2N)c([N+](=O)[O-])c1`: 0.73% (inactive).
Next, `COc1ccc(/C=N/NC(=O)c2ccc(N)cc2)cc1Cn1cc([N+](=O)[O-])cn1`: 16.6% (inactive); `Cc1ccc2nc(-c3ccc(N)cc3)sc2c1`: 3.99% (inactive).
In the case of `COCCCNC(=O)c1cccc(OC)c1OC`, the inhibition is 3.12% (inactive).
As for `N=C1/C(=C\c2ccc(-c3ccc(C(=O)O)cc3)o2)C(=O)N=C2SC=C(c3ccccc3)N12`, the inhibition was 8.48% (inactive).
As for `CCOC(=O)CCCCC(=O)c1[nH]c(=O)[nH]c1CSc1nc(C)cc(=O)[nH]1`, the inhibition was 7.83% (inactive).
`COc1ccc(/C=N/N2C(=O)CSC2=S)cc1`: the inhibition is 10.4% (inactive).
